Data taken from PubChem BioAssay AID1159580 (chemical genetic matrix, 2015).
The whole screen tested about 5,500 compounds, of which about 2,000 (36%) were called active. Not shown: some 18% with an inconclusive outcome. No stated cut-off is given here; in the data, active means normalized growth mostly below about 0.91 (no sharp cut-off); inconclusive means no clear call, values can overlap the other calls; inactive means mostly above about 0.92. The list shows a part of the results.

Assay: chemical genetic growth profiling, strain panel (AID 1159580);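 further: tested at 20 µM; growth read once vehicle control cultures reached saturation at 30 °C; 1 = growth at the plate median or of vehicle wells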
Settings: S. cerevisiae deletion strains, growth OD

Measured: normalized growth

COc1cc(S(C)=O)ccc1-c1nc2ncccc2[nH]1 (stereo not drawn)
inactive: locus YAL013W, strain DEP1, stronger effect = lower value 1.01 | locus YAL021C, strain ccr4, stronger effect = lower value 0.936 | locus YAL026C, strain drs2, stronger effect = lower value 0.994 | locus YAL030W, strain snc1, stronger effect = lower value 0.976 | locus YBL061C, strain skt5, stronger effect = lower value 0.984 | locus YBR009C, strain hhf1, stronger effect = lower value 0.956 | locus YBR021W, strain FUR4, stronger effect = lower value 0.994 | locus YBR023C, strain chs3, stronger effect = lower value 0.98 | locus YBR171W, strain sec66, stronger effect = lower value 0.977 | locus YBR229C, strain ROT2, stronger effect = lower value 1.01 | locus YBR231C, strain swc5, stronger effect = lower value 1.01 | locus YBR279W, strain paf1, stronger effect = lower value 0.981 | locus YCL011C, strain gbp2, stronger effect = lower value 0.969 | locus YCL016C, strain dcc1, stronger effect = lower value 0.959 | locus YCL029C, strain bik1, stronger effect = lower value 0.985 | locus YCL061C, strain MRC1, stronger effect = lower value 0.984 | locus YCL069W, strain vba3, stronger effect = lower value 0.967 | locus YCR088W, strain abp1, stronger effect = lower value 0.981 | locus YDL005C, strain med2, stronger effect = lower value 0.966 | locus YDL035C, strain GPR1, stronger effect = lower value 1 | locus YDL040C, strain nat1, stronger effect = lower value 0.969 | locus YDL074C, strain BRE1, stronger effect = lower value 1.04 | locus YDL101C, strain DUN1, stronger effect = lower value 0.994 | locus YDL134C, strain PPH21, stronger effect = lower value 1.01 | locus YDL185W, strain tfp1, stronger effect = lower value 0.98 | locus YDL192W, strain arf1, stronger effect = lower value 0.985 | locus YDR001C, strain nth1, stronger effect = lower value 0.963 | locus YDR069C, strain doa4, stronger effect = lower value 0.958 | locus YDR101C, strain arx1, stronger effect = lower value 0.999 | locus YDR137W, strain rgp1, stronger effect = lower value 0.973 | locus YDR150W, strain NUM1, stronger effect = lower value 0.979 | locus YDR159W, strain sac3, stronger effect = lower value 0.96 | locus YDR162C, strain NBP2, stronger effect = lower value 1 | locus YDR195W, strain ref2 0.935 | locus YDR297W, strain sur2, stronger effect = lower value 0.974 | locus YDR318W, strain mcm21, stronger effect = lower value 0.997 | locus YDR334W, strain swr1, stronger effect = lower value 0.97 | locus YDR335W, strain msn5, stronger effect = lower value 0.96 | locus YDR388W, stronger effect = lower value 0.996 | locus YDR392W, strain spt3, stronger effect = lower value 0.848 | locus YDR502C, strain sam2, stronger effect = lower value 0.984 | locus YEL003W, strain gim4, stronger effect = lower value 0.98 | locus YEL037C, strain rad23, stronger effect = lower value 0.975 | locus YEL061C, strain CIN8 (second series), stronger effect = lower value 0.972 | locus YEL061C, strain CIN8, stronger effect = lower value 1 | locus YER015W, strain faa2, stronger effect = lower value 0.982 | locus YER016W, strain bim1, stronger effect = lower value 0.978 | locus YER110C, stronger effect = lower value 0.992 | locus YER111C, strain swi4, stronger effect = lower value 0.972 | locus YER155C, strain BEM2 (second series), stronger effect = lower value 0.994 | locus YER155C, strain BEM2, stronger effect = lower value 0.978 | locus YER167W, strain BCK2, stronger effect = lower value 1.01 | locus YFR010W, strain ubp6, stronger effect = lower value 0.974 | locus YGL078C, strain dbp3, stronger effect = lower value 0.993 | locus YGL086W, strain mad1, stronger effect = lower value 0.995 | locus YGL167C, strain pmr1, stronger effect = lower value 0.941 | locus YGL173C, strain kem1, stronger effect = lower value 0.99 | locus YGL227W, strain vid30, stronger effect = lower value 0.982 | locus YGL240W, strain doc1, stronger effect = lower value 0.999 | locus YGL248W, strain PDE1, stronger effect = lower value 0.995 | locus YGL253W, strain hxk2, stronger effect = lower value 0.987 | locus YGR078C, strain PAC10, stronger effect = lower value 1.02 | locus YGR135W, strain pre9, stronger effect = lower value 0.983 | locus YGR229C, strain SMI1, stronger effect = lower value 1.02 | locus YGR252W, strain gcn5, stronger effect = lower value 1.01 | locus YHR013C, strain ard1, stronger effect = lower value 0.929 | locus YHR027C, strain rpn1, stronger effect = lower value 0.97 | locus YHR030C, strain SLT2, stronger effect = lower value 0.984 | locus YHR079C, strain IRE1 (second series), stronger effect = lower value 0.997 | locus YHR094C, strain hxt1, stronger effect = lower value 0.99 | locus YHR129C, strain ARP1, stronger effect = lower value 1 | locus YHR142W, strain chs7, stronger effect = lower value 0.943 | locus YHR200W, strain rpn10, stronger effect = lower value 0.991 | locus YIL066C, strain RNR3, stronger effect = lower value 0.995 | locus YIL073C, strain SPO22, stronger effect = lower value 0.943 | locus YIL125W, strain kgd1, stronger effect = lower value 0.999 | locus YIR030C, strain dcg1, stronger effect = lower value 0.988 | locus YJL092W, strain hpr5, stronger effect = lower value 0.98 | locus YJL095W, strain BCK1 (second series), stronger effect = lower value 0.972 | locus YJL095W, strain BCK1, stronger effect = lower value 1.03 | locus YJL115W, strain asf1, stronger effect = lower value 0.972 | locus YJL129C, strain trk1, stronger effect = lower value 0.966 | locus YJL134W, strain LCB3, stronger effect = lower value 1.01 | locus YJL154C, strain vps35, stronger effect = lower value 0.972 | locus YJL164C, strain tpk1, stronger effect = lower value 0.941 | locus YJL166W, strain qcr8, stronger effect = lower value 0.984 | locus YJL168C, strain set2, stronger effect = lower value 1 | locus YJL187C, strain SWE1 (second series), stronger effect = lower value 0.989
